# Test results as given in ChEMBL document CHEMBL2218924, “A broad activity screen in support of a chemogenomic map for kinase signalling research and drug discovery” (Biochem J, 2013).
# Columns and labels:
# [1] = target: T1, Ephrin type-B receptor 1 (Homo sapiens) (UniProt P54762); conditions: at 10 µM
# T1 sequence (whole entry): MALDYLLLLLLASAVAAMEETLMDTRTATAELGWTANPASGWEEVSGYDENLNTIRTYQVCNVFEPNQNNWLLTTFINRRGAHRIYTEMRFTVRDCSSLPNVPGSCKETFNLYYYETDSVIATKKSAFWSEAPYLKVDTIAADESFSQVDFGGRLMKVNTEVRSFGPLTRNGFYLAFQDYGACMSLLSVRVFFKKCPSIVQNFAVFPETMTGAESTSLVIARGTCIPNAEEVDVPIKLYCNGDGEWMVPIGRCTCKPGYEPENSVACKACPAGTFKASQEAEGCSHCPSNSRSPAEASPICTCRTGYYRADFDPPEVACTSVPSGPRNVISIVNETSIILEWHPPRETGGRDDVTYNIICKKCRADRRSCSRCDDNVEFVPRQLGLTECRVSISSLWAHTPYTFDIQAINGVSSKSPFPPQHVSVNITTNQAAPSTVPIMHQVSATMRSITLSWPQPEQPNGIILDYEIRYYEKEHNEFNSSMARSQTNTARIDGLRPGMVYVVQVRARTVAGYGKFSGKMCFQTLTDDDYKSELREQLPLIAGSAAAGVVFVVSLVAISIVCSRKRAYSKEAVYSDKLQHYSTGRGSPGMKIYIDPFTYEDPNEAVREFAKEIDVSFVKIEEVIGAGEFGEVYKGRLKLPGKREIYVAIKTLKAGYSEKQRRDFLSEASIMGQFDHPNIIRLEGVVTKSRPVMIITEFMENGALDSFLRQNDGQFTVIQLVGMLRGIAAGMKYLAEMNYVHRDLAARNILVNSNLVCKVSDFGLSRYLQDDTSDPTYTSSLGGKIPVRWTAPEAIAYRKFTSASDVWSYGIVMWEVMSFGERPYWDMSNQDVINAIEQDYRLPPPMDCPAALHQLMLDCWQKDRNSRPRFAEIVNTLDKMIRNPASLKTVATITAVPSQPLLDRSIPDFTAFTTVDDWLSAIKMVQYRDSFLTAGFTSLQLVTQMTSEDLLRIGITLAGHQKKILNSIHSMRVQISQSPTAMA
# [2] = target: T2, Ephrin type-B receptor 2 (Homo sapiens) (UniProt P29323); conditions: at 1 µM
# T2 sequence (whole entry): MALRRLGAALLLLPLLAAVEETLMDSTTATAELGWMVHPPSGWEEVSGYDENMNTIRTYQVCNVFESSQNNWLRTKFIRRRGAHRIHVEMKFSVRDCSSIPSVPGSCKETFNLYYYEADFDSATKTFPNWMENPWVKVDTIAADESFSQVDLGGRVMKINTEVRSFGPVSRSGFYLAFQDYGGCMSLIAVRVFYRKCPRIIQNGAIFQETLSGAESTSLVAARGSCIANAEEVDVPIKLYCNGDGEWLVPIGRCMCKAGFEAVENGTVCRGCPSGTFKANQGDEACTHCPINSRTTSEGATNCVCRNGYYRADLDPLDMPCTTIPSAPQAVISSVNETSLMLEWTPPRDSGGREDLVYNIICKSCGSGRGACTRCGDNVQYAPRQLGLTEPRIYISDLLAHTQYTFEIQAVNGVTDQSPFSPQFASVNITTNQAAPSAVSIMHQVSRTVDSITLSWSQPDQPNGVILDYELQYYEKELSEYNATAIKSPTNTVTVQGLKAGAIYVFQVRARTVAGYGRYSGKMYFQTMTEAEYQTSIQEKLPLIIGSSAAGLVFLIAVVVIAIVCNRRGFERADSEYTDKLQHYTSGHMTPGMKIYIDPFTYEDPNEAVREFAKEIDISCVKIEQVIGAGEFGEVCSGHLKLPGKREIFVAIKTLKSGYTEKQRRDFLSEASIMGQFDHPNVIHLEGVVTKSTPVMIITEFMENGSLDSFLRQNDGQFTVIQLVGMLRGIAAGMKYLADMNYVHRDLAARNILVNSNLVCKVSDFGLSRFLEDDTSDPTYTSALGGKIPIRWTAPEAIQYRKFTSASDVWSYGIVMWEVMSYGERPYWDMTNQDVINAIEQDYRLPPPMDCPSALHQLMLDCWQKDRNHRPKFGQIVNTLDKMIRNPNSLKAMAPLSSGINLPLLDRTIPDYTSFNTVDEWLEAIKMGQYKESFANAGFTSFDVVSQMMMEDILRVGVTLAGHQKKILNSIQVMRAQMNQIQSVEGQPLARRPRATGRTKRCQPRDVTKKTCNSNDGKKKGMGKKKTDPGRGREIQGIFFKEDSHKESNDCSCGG
# [3] = target: T2, Ephrin type-B receptor 2 (Homo sapiens); conditions: at 10 µM
# [4] = target: T3, Ephrin type-B receptor 3 (Homo sapiens) (UniProt P54753); conditions: at 1 µM
# T3 sequence (whole entry): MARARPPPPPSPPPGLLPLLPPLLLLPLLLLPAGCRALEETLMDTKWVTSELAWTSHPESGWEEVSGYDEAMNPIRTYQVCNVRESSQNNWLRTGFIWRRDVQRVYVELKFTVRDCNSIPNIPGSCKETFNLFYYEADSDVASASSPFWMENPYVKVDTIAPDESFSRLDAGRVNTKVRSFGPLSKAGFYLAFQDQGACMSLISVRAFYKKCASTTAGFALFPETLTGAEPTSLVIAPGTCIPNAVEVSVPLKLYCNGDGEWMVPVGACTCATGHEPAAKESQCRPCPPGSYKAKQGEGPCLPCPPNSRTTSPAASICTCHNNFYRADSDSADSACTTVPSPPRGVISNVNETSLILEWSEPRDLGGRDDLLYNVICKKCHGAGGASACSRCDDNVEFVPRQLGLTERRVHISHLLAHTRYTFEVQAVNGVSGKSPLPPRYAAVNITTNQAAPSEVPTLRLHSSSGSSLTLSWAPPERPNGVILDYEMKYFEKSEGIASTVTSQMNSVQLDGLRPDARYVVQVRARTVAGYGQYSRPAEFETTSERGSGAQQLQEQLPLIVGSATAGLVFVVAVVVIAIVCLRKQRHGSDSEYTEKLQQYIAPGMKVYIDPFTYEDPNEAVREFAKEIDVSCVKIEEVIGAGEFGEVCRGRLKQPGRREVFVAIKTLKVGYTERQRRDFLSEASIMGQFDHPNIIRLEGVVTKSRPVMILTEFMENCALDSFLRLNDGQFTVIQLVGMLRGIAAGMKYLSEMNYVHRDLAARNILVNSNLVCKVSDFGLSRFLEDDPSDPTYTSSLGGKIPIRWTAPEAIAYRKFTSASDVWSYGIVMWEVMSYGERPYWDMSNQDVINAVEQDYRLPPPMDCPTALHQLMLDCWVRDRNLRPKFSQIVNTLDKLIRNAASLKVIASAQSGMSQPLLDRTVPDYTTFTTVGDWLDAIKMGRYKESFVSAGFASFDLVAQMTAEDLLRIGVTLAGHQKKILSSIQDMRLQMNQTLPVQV
# [5] = target: T3, Ephrin type-B receptor 3 (Homo sapiens); conditions: at 10 µM
# [6] = target: T4, Ephrin type-B receptor 4 (Homo sapiens) (UniProt P54760); conditions: at 1 µM
# T4 sequence (whole entry): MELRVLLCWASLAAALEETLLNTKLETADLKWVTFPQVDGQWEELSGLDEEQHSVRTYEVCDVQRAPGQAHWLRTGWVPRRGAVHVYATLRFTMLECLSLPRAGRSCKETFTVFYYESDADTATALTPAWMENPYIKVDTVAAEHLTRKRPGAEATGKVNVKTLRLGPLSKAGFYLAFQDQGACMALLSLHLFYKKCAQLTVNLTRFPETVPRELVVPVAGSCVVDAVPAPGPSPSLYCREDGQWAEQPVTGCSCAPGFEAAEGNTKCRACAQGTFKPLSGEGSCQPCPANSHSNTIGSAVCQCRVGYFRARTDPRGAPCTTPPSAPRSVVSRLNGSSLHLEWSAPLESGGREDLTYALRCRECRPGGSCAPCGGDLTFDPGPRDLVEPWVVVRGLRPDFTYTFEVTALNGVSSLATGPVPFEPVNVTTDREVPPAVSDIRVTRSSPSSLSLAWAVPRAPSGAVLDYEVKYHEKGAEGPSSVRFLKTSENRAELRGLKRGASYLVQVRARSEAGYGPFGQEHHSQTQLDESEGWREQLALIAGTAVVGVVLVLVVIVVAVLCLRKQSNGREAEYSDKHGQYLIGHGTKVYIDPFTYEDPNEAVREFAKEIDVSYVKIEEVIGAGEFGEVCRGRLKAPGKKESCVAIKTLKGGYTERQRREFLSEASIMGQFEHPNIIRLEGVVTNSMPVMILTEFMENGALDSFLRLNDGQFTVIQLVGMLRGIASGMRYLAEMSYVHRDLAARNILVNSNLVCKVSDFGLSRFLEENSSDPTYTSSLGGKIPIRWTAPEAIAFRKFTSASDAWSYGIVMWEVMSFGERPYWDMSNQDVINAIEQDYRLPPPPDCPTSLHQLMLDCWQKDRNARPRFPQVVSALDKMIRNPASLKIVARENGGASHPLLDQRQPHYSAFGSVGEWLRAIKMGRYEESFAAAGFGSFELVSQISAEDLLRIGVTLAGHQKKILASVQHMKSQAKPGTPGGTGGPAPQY
# [7] = target: T4, Ephrin type-B receptor 4 (Homo sapiens); conditions: at 10 µM
# [8] = target: Receptor tyrosine-protein kinase erbB-4 (Homo sapiens) (UniProt Q15303); conditions: at 1 µM
# Receptor tyrosine-protein kinase erbB-4 (Homo sapiens), sequence (Q15303 whole entry): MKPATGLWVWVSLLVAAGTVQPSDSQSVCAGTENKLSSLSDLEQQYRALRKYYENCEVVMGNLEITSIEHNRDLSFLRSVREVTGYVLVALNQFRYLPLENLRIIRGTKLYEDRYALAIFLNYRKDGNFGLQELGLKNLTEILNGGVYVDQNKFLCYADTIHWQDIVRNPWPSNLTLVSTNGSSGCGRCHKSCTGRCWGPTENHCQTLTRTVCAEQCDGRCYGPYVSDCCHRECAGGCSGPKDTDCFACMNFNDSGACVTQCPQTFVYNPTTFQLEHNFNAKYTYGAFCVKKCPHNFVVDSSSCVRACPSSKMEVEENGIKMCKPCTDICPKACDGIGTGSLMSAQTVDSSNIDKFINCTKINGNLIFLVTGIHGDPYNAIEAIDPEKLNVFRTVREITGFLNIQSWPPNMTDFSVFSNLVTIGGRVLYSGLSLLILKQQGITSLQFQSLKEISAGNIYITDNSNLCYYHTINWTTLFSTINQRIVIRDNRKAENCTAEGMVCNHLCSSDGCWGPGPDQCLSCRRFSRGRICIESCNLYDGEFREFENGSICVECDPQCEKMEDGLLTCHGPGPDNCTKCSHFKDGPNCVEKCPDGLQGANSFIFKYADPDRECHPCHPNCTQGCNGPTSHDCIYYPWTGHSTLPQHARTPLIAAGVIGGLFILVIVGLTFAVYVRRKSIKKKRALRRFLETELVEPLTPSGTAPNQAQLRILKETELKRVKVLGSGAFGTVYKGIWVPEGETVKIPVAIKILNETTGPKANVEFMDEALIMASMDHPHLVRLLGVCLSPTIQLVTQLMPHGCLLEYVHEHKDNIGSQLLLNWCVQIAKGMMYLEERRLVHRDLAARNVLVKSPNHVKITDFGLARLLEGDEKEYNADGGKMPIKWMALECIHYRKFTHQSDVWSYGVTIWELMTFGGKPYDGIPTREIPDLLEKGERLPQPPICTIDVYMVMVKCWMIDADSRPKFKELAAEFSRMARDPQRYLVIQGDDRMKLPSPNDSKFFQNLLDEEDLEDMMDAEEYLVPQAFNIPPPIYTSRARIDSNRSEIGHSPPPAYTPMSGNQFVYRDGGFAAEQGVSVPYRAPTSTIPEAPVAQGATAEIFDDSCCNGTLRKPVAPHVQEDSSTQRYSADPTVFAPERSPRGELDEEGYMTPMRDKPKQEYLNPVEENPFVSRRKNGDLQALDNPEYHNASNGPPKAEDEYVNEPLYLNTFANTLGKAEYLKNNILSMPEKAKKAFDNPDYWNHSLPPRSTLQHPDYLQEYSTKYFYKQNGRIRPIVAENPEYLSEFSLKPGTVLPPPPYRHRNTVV
# [9] = target: Receptor tyrosine-protein kinase erbB-4 (Homo sapiens) (UniProt Q15303); conditions: at 10 µM
# [10] = target: Focal adhesion kinase 1 (Homo sapiens) (UniProt Q05397); conditions: at 1 µM
# Focal adhesion kinase 1 (Homo sapiens), sequence (Q05397 2-1052 limits assumed): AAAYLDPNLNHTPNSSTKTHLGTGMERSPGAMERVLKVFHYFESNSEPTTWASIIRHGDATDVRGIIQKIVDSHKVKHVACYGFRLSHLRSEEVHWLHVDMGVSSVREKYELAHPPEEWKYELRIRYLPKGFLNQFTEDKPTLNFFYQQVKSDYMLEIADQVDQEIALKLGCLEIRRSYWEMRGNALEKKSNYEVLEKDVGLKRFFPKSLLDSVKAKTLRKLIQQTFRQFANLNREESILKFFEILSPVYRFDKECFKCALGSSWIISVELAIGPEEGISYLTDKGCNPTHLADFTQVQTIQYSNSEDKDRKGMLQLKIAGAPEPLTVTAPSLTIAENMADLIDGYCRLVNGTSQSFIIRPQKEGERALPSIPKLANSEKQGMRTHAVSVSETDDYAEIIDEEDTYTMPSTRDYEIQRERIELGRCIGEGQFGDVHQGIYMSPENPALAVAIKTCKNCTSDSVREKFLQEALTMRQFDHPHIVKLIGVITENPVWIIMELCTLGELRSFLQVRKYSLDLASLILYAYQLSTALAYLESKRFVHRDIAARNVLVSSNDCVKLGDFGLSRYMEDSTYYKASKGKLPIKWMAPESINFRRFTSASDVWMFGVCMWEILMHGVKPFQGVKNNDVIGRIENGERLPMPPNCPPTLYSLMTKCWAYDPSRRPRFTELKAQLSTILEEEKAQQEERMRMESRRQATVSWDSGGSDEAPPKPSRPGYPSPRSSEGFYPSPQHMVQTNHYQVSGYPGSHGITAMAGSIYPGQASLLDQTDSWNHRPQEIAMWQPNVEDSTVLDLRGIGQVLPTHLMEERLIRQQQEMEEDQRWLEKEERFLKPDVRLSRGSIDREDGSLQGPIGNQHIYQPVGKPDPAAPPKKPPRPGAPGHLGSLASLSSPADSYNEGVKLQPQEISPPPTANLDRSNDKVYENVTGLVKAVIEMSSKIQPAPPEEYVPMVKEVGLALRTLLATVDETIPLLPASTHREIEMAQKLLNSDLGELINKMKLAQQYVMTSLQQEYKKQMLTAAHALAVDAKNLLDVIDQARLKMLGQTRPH
# [11] = target: Focal adhesion kinase 1 (Homo sapiens) (UniProt Q05397); conditions: at 10 µM
# [12] = target: Fibroblast growth factor receptor 1 (Homo sapiens) (UniProt P11362); conditions: at 1 µM
# [13] = target: Fibroblast growth factor receptor 1 (Homo sapiens) (UniProt P11362); conditions: at 10 µM
# [14] = target: Fibroblast growth factor receptor 2 (Homo sapiens) (UniProt P21802); conditions: at 1 µM
# [15] = target: Fibroblast growth factor receptor 2 (Homo sapiens) (UniProt P21802); conditions: at 10 µM
# [16] = target: Fibroblast growth factor receptor 3 (Homo sapiens) (UniProt P22607); conditions: at 1 µM
# Fibroblast growth factor receptor 3 (Homo sapiens), sequence (P22607 23-806 limits assumed): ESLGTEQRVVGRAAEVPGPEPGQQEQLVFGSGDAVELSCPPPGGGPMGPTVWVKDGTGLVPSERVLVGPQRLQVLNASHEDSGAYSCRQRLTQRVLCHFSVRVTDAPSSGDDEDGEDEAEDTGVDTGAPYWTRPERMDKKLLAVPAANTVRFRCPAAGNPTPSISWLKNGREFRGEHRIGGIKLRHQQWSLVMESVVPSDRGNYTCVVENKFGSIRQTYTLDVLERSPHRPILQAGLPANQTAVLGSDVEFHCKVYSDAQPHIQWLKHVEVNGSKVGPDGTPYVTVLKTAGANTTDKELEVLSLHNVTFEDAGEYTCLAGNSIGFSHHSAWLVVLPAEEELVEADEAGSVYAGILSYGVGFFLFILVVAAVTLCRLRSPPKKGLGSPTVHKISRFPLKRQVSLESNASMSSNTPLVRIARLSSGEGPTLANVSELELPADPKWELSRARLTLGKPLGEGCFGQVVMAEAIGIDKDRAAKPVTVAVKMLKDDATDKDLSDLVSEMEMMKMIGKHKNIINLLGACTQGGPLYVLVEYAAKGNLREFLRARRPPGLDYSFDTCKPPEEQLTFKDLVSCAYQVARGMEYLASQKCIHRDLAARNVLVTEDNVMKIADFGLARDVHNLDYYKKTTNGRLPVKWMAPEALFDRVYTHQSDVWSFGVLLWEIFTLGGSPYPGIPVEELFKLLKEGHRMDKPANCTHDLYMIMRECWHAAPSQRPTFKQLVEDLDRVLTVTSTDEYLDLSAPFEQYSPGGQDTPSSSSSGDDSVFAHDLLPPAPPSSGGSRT
# [17] = target: Fibroblast growth factor receptor 3 (Homo sapiens) (UniProt P22607); conditions: at 10 µM
# [18] = target: Fibroblast growth factor receptor 4 (Homo sapiens) (UniProt P22455); conditions: at 1 µM
# Fibroblast growth factor receptor 4 (Homo sapiens), sequence (P22455 22-802 limits assumed): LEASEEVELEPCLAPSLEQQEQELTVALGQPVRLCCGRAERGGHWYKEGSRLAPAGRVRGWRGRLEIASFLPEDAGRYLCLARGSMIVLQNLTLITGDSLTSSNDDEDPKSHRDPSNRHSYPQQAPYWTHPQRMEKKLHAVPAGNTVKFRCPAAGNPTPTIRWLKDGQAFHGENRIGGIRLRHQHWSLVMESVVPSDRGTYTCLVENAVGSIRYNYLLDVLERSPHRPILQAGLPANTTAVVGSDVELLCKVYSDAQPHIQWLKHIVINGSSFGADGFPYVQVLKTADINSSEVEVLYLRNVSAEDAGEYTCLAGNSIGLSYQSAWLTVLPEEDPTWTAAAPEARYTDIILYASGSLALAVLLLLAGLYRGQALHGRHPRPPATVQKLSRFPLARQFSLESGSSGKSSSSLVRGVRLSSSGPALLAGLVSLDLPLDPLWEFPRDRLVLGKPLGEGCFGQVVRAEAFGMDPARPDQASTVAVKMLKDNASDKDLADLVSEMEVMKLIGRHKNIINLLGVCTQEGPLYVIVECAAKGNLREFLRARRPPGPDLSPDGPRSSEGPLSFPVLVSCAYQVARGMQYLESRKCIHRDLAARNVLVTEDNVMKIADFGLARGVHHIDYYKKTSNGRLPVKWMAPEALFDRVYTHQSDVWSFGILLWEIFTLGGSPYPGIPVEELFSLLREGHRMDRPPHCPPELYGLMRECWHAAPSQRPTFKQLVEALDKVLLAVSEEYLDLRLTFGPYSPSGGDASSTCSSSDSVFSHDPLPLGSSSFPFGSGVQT
# [19] = target: Fibroblast growth factor receptor 4 (Homo sapiens) (UniProt P22455); conditions: at 10 µM
# [20] = target: Tyrosine-protein kinase Fer (Homo sapiens) (UniProt P16591); conditions: at 1 µM
# Tyrosine-protein kinase Fer (Homo sapiens), sequence (P16591 whole entry, looked up): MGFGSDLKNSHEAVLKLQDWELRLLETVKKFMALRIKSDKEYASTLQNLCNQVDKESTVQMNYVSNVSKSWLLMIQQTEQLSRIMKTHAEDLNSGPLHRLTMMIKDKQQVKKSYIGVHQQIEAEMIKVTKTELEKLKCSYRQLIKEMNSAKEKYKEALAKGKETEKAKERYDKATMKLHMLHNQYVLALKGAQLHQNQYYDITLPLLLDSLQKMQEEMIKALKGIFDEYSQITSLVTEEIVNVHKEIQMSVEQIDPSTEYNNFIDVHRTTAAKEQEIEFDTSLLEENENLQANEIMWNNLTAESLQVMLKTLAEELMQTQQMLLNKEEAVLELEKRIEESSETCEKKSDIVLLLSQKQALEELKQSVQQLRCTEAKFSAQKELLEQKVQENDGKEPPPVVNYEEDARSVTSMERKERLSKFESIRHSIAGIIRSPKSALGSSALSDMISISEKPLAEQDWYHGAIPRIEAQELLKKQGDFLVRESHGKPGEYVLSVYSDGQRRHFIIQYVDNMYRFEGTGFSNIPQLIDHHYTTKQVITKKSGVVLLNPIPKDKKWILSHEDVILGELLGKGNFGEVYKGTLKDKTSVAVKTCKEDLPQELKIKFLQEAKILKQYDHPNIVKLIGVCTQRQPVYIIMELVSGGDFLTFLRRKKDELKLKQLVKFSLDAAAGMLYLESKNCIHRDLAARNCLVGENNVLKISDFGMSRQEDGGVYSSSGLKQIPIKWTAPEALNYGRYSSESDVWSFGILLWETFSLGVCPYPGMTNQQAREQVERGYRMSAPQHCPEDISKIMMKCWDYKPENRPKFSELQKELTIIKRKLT
SMILES,residual activity [1],residual activity [2],residual activity [3],residual activity [4],residual activity [5],residual activity [6],residual activity [7],residual activity [8],residual activity [9],residual activity [10],residual activity [11],residual activity [12],residual activity [13],residual activity [14],residual activity [15],residual activity [16],residual activity [17],residual activity [18],residual activity [19],residual activity [20]
O=C1NC(=O)c2cc(Nc3ccc(F)cc3)c(Nc3ccc(F)cc3)cc21,60%,105%,69%,100% (inactive),105%,95%,56%,87%,35%,137%,89%,85%,135%,101%,82%,114%,103%,142%,93%,109%
CO[C@H]1[C@@H](OC)C[C@H](C)[C@@H](OC)C2=CC(=O)C=C(NC(=O)/C(C)=C/C=C/[C@H](OC)[C@@H](OC(N)=O)/C(C)=C/[C@@H]1C)C2=O,103%,115%,128%,111% (inactive),102%,94%,113%,92%,67%,110%,91%,82%,93%,104%,105%,112%,102%,109%,94%,110%
COc1cc2ncc(-c3ccccc3)nc2cc1OC,,,,132% (inactive),90%,125%,123%,88%,85%,139%,95%,,,100%,93%,,,,,
Cc1ccc(NC2=CC(=O)c3sc(C)nc3C2=O)cc1,97%,123%,121%,104% (inactive),99%,98%,96%,77%,88%,96%,99%,106%,112%,100%,92%,107%,118%,101%,90%,92%
c1ccc(-c2n[nH]cc2-c2ccnc3ccccc23)nc1,105%,,,102% (inactive),137%,109%,105%,98%,98%,,,80%,72%,101%,97%,,,,,
COc1cc2ncnc(Nc3ccc(NC(=O)c4ccccc4)cc3)c2cc1OC,83%,,,,,,,35%,6%,142%,75%,,,,92%,,,,82%,111%
Cc1cc2ncc(-c3ccccc3)nc2cc1C,106%,,103%,106% (inactive),125%,,,99%,105%,,92%,86%,101%,,102%,85%,95%,134%,93%,
CCN(CC)C(=O)c1ccc(Nc2nc(OCC3CCCCC3)c3nc[nH]c3n2)cc1,4%,103%,32%,102% (inactive),52%,72%,12%,74%,34%,72%,12%,40%,2%,56%,9%,49%,4%,,,53%
c1ccc(-c2n[nH]c3c2oc2ccccc23)cc1,90%,,,93% (inactive),100%,100%,116%,90%,,122%,76%,90%,36%,,52%,98%,59%,,,
O=c1c2ccccc2[nH]c(=S)n1CCN1CCC(=C(c2ccc(F)cc2)c2ccc(F)cc2)CC1,90%,,,112% (inactive),107%,99%,121%,102%,66%,135%,81%,83%,49%,119%,62%,123%,78%,,81%,109%
Cc1cccc(-c2[nH]c(C(C)(C)C)nc2-c2ccc3c(c2)OCO3)n1,,,,,,,,94%,86%,,95%,,,,95%,,129%,,,
